Experimental data reported in PubChem BioAssay (Tox21).
Records with an inconclusive call do not appear. Active and inactive are the calls of the source. Unless noted, calls follow the shape of the dose curve; as a rule, active = well fitted curve in the direction sought with a large enough effect in the repeat runs; inconclusive = weak or mixed curves; inactive = no such curve, though single readings can be large; an effect the other way counts as inactive or inconclusive.

Key:
[1] = A CellTox Green Cytotoxicity Assay to monitor cytotoxicity in HEK293 cells - 32 hour (AID 1224881); also: nearly all actives have a fitted effect of over 40% in size; also: potency is read from the fitted curve at half-maximal effect
Procedure, shortened: (§1)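 Nonlytic real-time cytotoxicity: HEK293 + CellTox Green reagent plated, 5 h preincubation, pintool compound addition (23 nL in DMSO), 37 C for 40 h, fluorescence measured at successive time points.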

[2] = A CellTox Green Cytotoxicity Assay to monitor cytotoxicity in HepG2 cells - 0 hour (AID 1224882); also: nearly all actives have a fitted effect of over 35% in size
Procedure, shortened: (§2)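 Read-out is fluorescence of a cyanine dye excluded from live cells that stains DNA of dead HepG2 cells, with signal proportional to cytotoxicity. Plates were read at 0, 8, 16, 24, 32 and 40 h after compound addition.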

[3] = A CellTox Green Cytotoxicity Assay to monitor cytotoxicity in HepG2 cells - 32 hour (AID 1224883); also: nearly all actives have a fitted effect of over 50% in size; also: potency is read from the fitted curve at half-maximal effect
Procedure, shortened: as §2

[4] = A CellTox Green Cytotoxicity Assay to monitor cytotoxicity in HEK293 cells - 8 hour (AID 1224884); also: nearly all actives have a fitted effect of over 35% in size
Procedure, shortened: as §1

[5] = qHTS RealTime-Glo MT Cell Viability Assay in HepG2 cells - 16 hour (AID 1224885); also: nearly all actives have a fitted effect of over 50% in size
Procedure, shortened: (§3)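 Cell number in HepG2 cultures estimated from NanoLuc luminescence generated by metabolic reduction of a prosubstrate by living cells. The homogeneous, nonlytic format allowed repeated reads at 0, 8, 16, 24, 32 and 40 h of compound exposure.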

[6] = qHTS RealTime-Glo MT Cell Viability Assay in HEK293 cells - 8 hour (AID 1224887); also: top concentration of the series differs between compounds; nearly all actives have a fitted effect of over 50% in size
Procedure, shortened: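 Cells were seeded together with NanoLuc luciferase and a prosubstrate that viable cells reduce to a luciferase substrate. After a 5 h incubation at 37 C/5% CO2, compounds were added and luminescence was measured repeatedly during 40 h of treatment.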

[7] = A CellTox Green Cytotoxicity Assay to monitor cytotoxicity in HEK293 cells - 16 hour (AID 1224888); also: nearly all actives have a fitted effect of over 35% in size
Procedure, shortened: as §1

[8] = qHTS RealTime-Glo MT Cell Viability Assay in HepG2 cells - 0 hour (AID 1224889); also: nearly all actives have a fitted effect of over 50% in size
Procedure, shortened: as §3

[9] = A CellTox Green Cytotoxicity Assay to monitor cytotoxicity in HepG2 cells - 8 hour (AID 1224890); also: nearly all actives have a fitted effect of over 45% in size
Procedure, shortened: as §2

[10] = qHTS assay to identify small molecule antagonists of the estrogen receptor alpha (ER-alpha) signaling pathway using the BG1 cell line in the presence of 0.1 nM 17-beta-estradiol - cell viability counter screen (AID 1259241); also: nearly all actives have a fitted effect of over 40% in size
Procedure, shortened: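 VM7Luc4E2 cells (endogenous full-length ER-alpha, 4xERE-luciferase), cultured 5 days in charcoal-stripped serum, exposed to compounds with 0.1 nM 17beta-estradiol (final) for 22 hr at 37C. Viability read in same wells as live-cell protease fluorescence after 30 min.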

[11] = qHTS assay to identify small molecule antagonists of the androgen receptor (AR) signaling pathway using the MDA cell line in the presence of 0.5 nM R1881 - cell viability counter screen (AID 1259242); also: nearly all actives have a fitted effect of over 45% in size
Procedure, shortened: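 Counter screen for cytotoxicity run in the same wells as the AR antagonist reporter screen: MDA-kb2 cells were treated 16 hr with test compounds and 0.5 nM R1881, then live-cell protease activity was measured by fluorescence.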

[12] = biological target: Estrogen receptor (Homo sapiens) (UniProt P03372); assay: qHTS assay to identify small molecule antagonists of the estrogen receptor alpha (ER-alpha) signaling pathway using the BG1 cell line in the presence of 0.1 nM 17-beta-estradiol (AID 1259244); also: nearly all actives have a fitted effect of over 50% in size
Procedure, shortened: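 Cells: VM7Luc4E2, endogenous ER-alpha, 4x ERE-luc stable. Pre-culture 5 d, phenol red-free, charcoal-stripped FBS. Plated 24 h, compound + E2 0.1 nM final, 22 h 37C/5% CO2. Readout ONE-Glo luminescence.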

[13] = qHTS assay to identify small molecule HDAC inhibitors (AID 1259364); also: nearly all actives have a fitted effect of over 45% in size; also: potency is read from the fitted curve at half-maximal effect
Procedure, shortened: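 Luminescence from a cell-permeant luminogenic class I/II HDAC substrate reports endogenous deacetylase activity in intact HCT-116 cells treated with compounds for 2 h.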

[14] = qHTS assay to identify small molecule HDAC inhibitors - cell viability counter screen (AID 1259365)
Procedure, shortened: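 Wild-type HCT-116 cells, 1,500/well, cultured overnight, then compound-treated 2 h at 37 C. Viability measured as ATP luminescence with CellTiter-Glo after 30 min at room temperature.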

[15] = qHTS assay to identify small molecule agonists of the sonic hedgehog signaling (Shh) pathway - cell viability counter screen (AID 1259366); also: nearly all actives have a fitted effect of over 50% in size; also: potency is read from the fitted curve at half-maximal effect
Procedure, shortened: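 NIH/3T3-derived Gli1-Luc reporter cells, 2,000 per well, received compound after 4 h and were treated about 23 h at 37C. Viability measured in the same wells by CellTiter-Fluor fluorescence after 1 h.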

[16] = qHTS assay to identify small molecule antagonists of the sonic hedgehog signaling (Shh) pathway - cell viability counter screen (AID 1259367); also: nearly all actives have a fitted effect of over 55% in size
Procedure, shortened: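 Seed 3T3 Gli1-Luc cells at 2,000 per well; incubate 4 hr; add compound in DMSO, then conditioned medium; incubate at 37C with 5% CO2; add CellTiter-Fluor after 23 hr; read fluorescence 1 hr later.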

[17] = qHTS RealTime-Glo MT Cell Viability Assay in HEK293 cells - 24 hour (AID 1224886); also: nearly all actives have a fitted effect of over 50% in size; also: potency is read from the fitted curve at half-maximal effect
Procedure, shortened: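 Homogeneous bioluminescent viability format in HEK293 cells (600 cells/well). Following 5 h at 37 C/5% CO2, 23 nL compound was pintooled; the signal was measured repeatedly during 40 h incubation.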

[18] = qHTS assay to identify small molecule agonists of the sonic hedgehog signaling (Shh) pathway (AID 1259368; calls by dose curve;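 also: NIH/3T3-derived 3T3Gli1-Luc cells carrying a stable Gli1-driven firefly luciferase reporter; series mostly up to about 92 µM; nearly all actives have a fitted effect of over 15% in size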)
Procedure, shortened: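 3T3Gli1-Luc (NIH/3T3 clone, stable Gli1-Luc); 4 hr pre-incubation, then cpd in DMSO 24 hr, 37 C/5% CO2; luciferase reagent 30 min RT; luminescence.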

[19] = biological target: Androgen receptor (Homo sapiens) (UniProt P10275); assay: qHTS assay to identify small molecule antagonists of the androgen receptor (AR) signaling pathway using the MDA cell line in the presence of 0.5 nM R1881 (AID 1259243); also: nearly all actives have a fitted effect of over 50% in size
Procedure, shortened: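 Luciferase luminescence is the read-out: compounds are tested for suppressing 0.5 nM R1881-driven MMTV reporter activity in MDA-kb2 cells after 16 hr at 37C.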

[20] = qHTS assay to identify small molecule phospholipidosis (PLD) inducers (AID 1259344; active = well fitted curve in the direction sought with a large enough effect; an effect the other way counts as inactive or inconclusive)
Procedure, shortened: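 Quantitative HTS in HepG2: compound plus LipidTOX Red dye for 24 h, paraformaldehyde fixation with Hoechst 33342, widefield high-content imaging; amiodarone as positive and DMSO as negative control.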

Measured: Potency

Sequence of Estrogen receptor (Homo sapiens) (P03372 whole entry, looked up): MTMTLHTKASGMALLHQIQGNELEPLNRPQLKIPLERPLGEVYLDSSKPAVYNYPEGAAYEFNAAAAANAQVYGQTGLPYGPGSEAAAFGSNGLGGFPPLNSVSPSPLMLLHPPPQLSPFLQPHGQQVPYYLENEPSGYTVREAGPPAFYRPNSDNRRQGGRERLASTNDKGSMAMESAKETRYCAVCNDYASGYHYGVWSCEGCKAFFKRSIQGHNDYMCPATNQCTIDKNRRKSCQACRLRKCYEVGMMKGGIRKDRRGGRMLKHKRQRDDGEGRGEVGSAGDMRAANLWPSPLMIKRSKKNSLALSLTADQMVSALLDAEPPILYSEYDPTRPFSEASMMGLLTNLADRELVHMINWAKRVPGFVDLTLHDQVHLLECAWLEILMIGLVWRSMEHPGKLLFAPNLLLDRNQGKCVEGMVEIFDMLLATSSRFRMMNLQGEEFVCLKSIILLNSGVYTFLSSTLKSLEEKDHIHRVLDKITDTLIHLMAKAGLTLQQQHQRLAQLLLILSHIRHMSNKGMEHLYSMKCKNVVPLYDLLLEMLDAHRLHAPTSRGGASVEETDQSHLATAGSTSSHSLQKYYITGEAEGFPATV
Sequence of Androgen receptor (Homo sapiens) (P10275 whole entry, looked up): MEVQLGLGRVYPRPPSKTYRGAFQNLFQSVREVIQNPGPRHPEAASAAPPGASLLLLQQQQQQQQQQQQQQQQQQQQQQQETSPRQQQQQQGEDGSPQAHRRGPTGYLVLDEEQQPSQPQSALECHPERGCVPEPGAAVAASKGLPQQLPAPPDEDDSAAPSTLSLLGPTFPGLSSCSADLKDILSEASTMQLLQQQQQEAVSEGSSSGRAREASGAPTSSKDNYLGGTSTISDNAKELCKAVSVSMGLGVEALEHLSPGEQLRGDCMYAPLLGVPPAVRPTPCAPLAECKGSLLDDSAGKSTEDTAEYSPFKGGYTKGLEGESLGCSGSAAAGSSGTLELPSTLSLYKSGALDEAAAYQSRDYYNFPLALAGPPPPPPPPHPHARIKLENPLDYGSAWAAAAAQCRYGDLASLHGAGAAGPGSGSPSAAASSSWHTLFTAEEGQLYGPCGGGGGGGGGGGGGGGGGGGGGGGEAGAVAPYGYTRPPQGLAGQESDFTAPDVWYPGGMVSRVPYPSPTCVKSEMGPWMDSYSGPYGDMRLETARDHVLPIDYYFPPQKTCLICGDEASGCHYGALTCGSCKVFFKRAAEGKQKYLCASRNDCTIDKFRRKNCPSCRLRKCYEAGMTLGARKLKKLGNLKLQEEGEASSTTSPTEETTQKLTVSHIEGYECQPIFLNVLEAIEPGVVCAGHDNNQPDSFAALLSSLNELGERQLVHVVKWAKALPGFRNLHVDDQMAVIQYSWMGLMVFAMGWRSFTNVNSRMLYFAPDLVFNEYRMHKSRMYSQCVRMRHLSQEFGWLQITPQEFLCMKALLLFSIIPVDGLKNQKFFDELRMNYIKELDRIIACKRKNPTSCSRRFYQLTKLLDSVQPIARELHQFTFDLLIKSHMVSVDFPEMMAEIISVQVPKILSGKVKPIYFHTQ

C=C(C)[C@@H]1CC=C(C=O)CC1
not listed: [17] | [18] | [19] | [20]
inactive: all other assays above

C[N+](C)=CCl
not listed: [8] | [9] | [19] | [20]
inactive: all other assays above

c1cc[c]([Hg][c]2ccccc2)cc1
active: [1] 38.9 µM | [3] 49 µM | [17] 34.7 µM | [13] 2.43 µM
not listed: [6] | [7] | [16] | [19] | [20]
inactive: all other assays above

Nc1cc(Cl)ccc1O
active: [15] 59.1 µM
not listed: [6] | [16] | [19] | [20]
inactive: all other assays above

O=C1CN2CCOC2(c2ccccc2Cl)c2cc(Cl)ccc2N1 (centres undefined)
not listed: [7] | [10] | [16] | [19] | [20]
inactive: all other assays above

CS(=O)(=O)c1cc(C(F)(F)F)ccc1C(=O)c1cnoc1C1CC1
not listed: [8] | [17] | [19] | [20]
inactive: all other assays above

O=C1OC(CCN2CCCCC2)OC1(c1ccccc1)c1ccccc1 (centres undefined)
not listed: [7] | [15] | [17] | [20]
inactive: all other assays above

CCCCOC(=O)c1ccccc1C(=O)O
not listed: [3] | [10] | [12] | [20]
inactive: all other assays above

Cc1nnc2n1-c1sc(CCC(=O)N3CCOCC3)cc1C(c1ccccc1Cl)=NC2
not listed: [3] | [19]
inactive: all other assays above

[O]=[Cd]
not listed: [3] | [8] | [19]
inactive: all other assays above

COP(=S)(OC)Oc1ccc(S(N)(=O)=O)cc1
not listed: [4] | [5] | [8] | [19]
inactive: all other assays above

CC(Oc1ccc(Oc2ncc(C(F)(F)F)cc2Cl)cc1)C(=O)O (centres undefined)
not listed: [3] | [9] | [10] | [20]
inactive: all other assays above

COc1cc(OC)nc(NC(=O)NS(=O)(=O)c2ncccc2OCC(F)(F)F)n1
not listed: [3] | [10] | [19] | [20]
inactive: all other assays above

CCCSP(=O)(OCC)Oc1ccc(Br)cc1Cl (centres undefined)
not listed: [3] | [12] | [16] | [19] | [20]
inactive: all other assays above

CSc1nc(N=[N+]=[N-])nc(NC(C)C)n1
not listed: [6] | [17] | [18] | [19] | [20]
inactive: all other assays above
